According to article PMC9911399, “Two distinct binding modes provide the RNA-binding protein RbFox with extraordinary sequence specificity”:
Changes are numbered by the printed parent chain; changes in the protein carry UniProt numbers. The full ranking holds about 16,000 sequences; the median of “ka relative to ugcaugu” is about 0.0091, and the highest 2% start at about 0.032. For the sample, the highest values were picked, then their nearest neighbours and some sequences at random.

T1: RBFOX1 RRM (Homo sapiens, UniProt Q9NWB1 109-208)
T1 sequence: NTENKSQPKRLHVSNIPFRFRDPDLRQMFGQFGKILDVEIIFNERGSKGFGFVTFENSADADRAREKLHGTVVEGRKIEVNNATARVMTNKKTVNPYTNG

B1: CUAAAAA (DNA:RNA)
RNA: GGGAGACCGGAAUUCAGAUUGUCCCUAAAAAUUAAAUCCCGUCGUAGCCACCA
DNA 1: CAATCTGAATTCCGGTCTCCC
DNA 2: TGGTGGCTACGACGGGATT
B2: GGAGUAG (DNA:RNA)
RNA: B1 RNA with C25G, U26G, A28G, A29U, A31G
DNA 1: CAATCTGAATTCCGGTCTCCC
DNA 2: TGGTGGCTACGACGGGATT
B3: UCCUCGC (DNA:RNA)
RNA: GGGAGACCGGAAUUCAGAUUGUCCUCCUCGCUUAAAUCCCGUCGUAGCCACCA
DNA 1: CAATCTGAATTCCGGTCTCCC
DNA 2: TGGTGGCTACGACGGGATT
B4: GUCCUCG (DNA:RNA)
RNA: B1 RNA with C25G, A27C, A28C, A29U, A30C, A31G
DNA 1: CAATCTGAATTCCGGTCTCCC
DNA 2: TGGTGGCTACGACGGGATT
B5: UCGCUUG (DNA:RNA)
RNA: B3 RNA with C27G, U28C, C29U, G30U, C31G
DNA 1: CAATCTGAATTCCGGTCTCCC
DNA 2: TGGTGGCTACGACGGGATT
B6: UCGUCGC (DNA:RNA)
RNA: B3 RNA with C27G
DNA 1: CAATCTGAATTCCGGTCTCCC
DNA 2: TGGTGGCTACGACGGGATT
B7: UCGCUCC (DNA:RNA)
RNA: B3 RNA with C27G, U28C, C29U, G30C
DNA 1: CAATCTGAATTCCGGTCTCCC
DNA 2: TGGTGGCTACGACGGGATT
B8: UCGCUCG (DNA:RNA)
RNA: B3 RNA with C27G, U28C, C29U, G30C, C31G
DNA 1: CAATCTGAATTCCGGTCTCCC
DNA 2: TGGTGGCTACGACGGGATT
B9: UUCGUAA (DNA:RNA)
RNA: B1 RNA with C25U, A27C, A28G, A29U
DNA 1: CAATCTGAATTCCGGTCTCCC
DNA 2: TGGTGGCTACGACGGGATT
B10: GCGAAUA (DNA:RNA)
RNA: B1 RNA with C25G, U26C, A27G, A30U
DNA 1: CAATCTGAATTCCGGTCTCCC
DNA 2: TGGTGGCTACGACGGGATT
B11: AGCUUAC (DNA:RNA)
RNA: B3 RNA with U25A, C26G, C29U, G30A
DNA 1: CAATCTGAATTCCGGTCTCCC
DNA 2: TGGTGGCTACGACGGGATT
B12: UGACUUU (DNA:RNA)
RNA: B1 RNA with C25U, U26G, A28C, A29U, A30U, A31U
DNA 1: CAATCTGAATTCCGGTCTCCC
DNA 2: TGGTGGCTACGACGGGATT
B13: CAUGUCC (DNA:RNA)
RNA: B1 RNA with U26A, A27U, A28G, A29U, A30C, A31C
DNA 1: CAATCTGAATTCCGGTCTCCC
DNA 2: TGGTGGCTACGACGGGATT
B14: CUAGAAU (DNA:RNA)
RNA: B1 RNA with A28G, A31U
DNA 1: CAATCTGAATTCCGGTCTCCC
DNA 2: TGGTGGCTACGACGGGATT
B15: UAGCUCC (DNA:RNA)
RNA: B3 RNA with C26A, C27G, U28C, C29U, G30C
DNA 1: CAATCTGAATTCCGGTCTCCC
DNA 2: TGGTGGCTACGACGGGATT
B16: UAGCUUG (DNA:RNA)
RNA: B3 RNA with C26A, C27G, U28C, C29U, G30U, C31G
DNA 1: CAATCTGAATTCCGGTCTCCC
DNA 2: TGGTGGCTACGACGGGATT
B17: UAGCCCG (DNA:RNA)
RNA: B3 RNA with C26A, C27G, U28C, G30C, C31G
DNA 1: CAATCTGAATTCCGGTCTCCC
DNA 2: TGGTGGCTACGACGGGATT
B18: UAGCUCG (DNA:RNA)
RNA: B3 RNA with C26A, C27G, U28C, C29U, G30C, C31G
DNA 1: CAATCTGAATTCCGGTCTCCC
DNA 2: TGGTGGCTACGACGGGATT
B19: UAGUAGC (DNA:RNA)
RNA: B3 RNA with C26A, C27G, C29A
DNA 1: CAATCTGAATTCCGGTCTCCC
DNA 2: TGGTGGCTACGACGGGATT
B20: UCCUAGC (DNA:RNA)
RNA: B3 RNA with C29A
DNA 1: CAATCTGAATTCCGGTCTCCC
DNA 2: TGGTGGCTACGACGGGATT

molecular target: T1, RBFOX1 RRM; assay: EMSA; HiTS-Eq, 1 nM pool, 10 min; buffer printed only for the single-RNA assays: 10 mM Tris pH 7.5, 150 mM NaCl, 3.4 mM EDTA, 0.001% NP-40, 30 C; details: tags: His6 N-terminal (pET28a); label: 5' 32P
Outline: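 These values rest on relative association constants, computed from read-count changes of each RNA species versus the control reaction and normalised to the cognate motif. Reads came from free RNA recovered by 8% native PAGE after purified RbFox RRM (wild type or mutant) at increasing concentrations was equilibrated for 10 min in 50 µL with 1 nM of a 5′-radiolabelled pool with 7 randomized nucleotides and DNA-annealed flanks.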

Row | Binder | binding signal
1 | B1 | 0.000629 KA relative to UGCAUGU
2 | B2 | 0.0152 KA relative to UGCAUGU
3 | B3 | 0.00514 KA relative to UGCAUGU
4 | B4 | 0.0155 KA relative to UGCAUGU
5 | B5 | 0.0368 KA relative to UGCAUGU
6 | B6 | 0.0113 KA relative to UGCAUGU
7 | B7 | 0.0108 KA relative to UGCAUGU
8 | B8 | 0.0321 KA relative to UGCAUGU
9 | B9 | 0.00742 KA relative to UGCAUGU
10 | B10 | 0.0051 KA relative to UGCAUGU
11 | B11 | 0.00674 KA relative to UGCAUGU
12 | B12 | 0.0147 KA relative to UGCAUGU
13 | B13 | 0.00562 KA relative to UGCAUGU
14 | B14 | 0.00687 KA relative to UGCAUGU
15 | B15 | 0.00512 KA relative to UGCAUGU
16 | B16 | 0.0445 KA relative to UGCAUGU
17 | B17 | 0.0123 KA relative to UGCAUGU
18 | B18 | 0.0341 KA relative to UGCAUGU
19 | B19 | 0.0177 KA relative to UGCAUGU
20 | B20 | 0.0075 KA relative to UGCAUGU
